Screening results (PubChem BioAssay)
Hits are enriched below; roughly 3.5% of the tested compounds scored in any of these assays.
TR SRC2 fluor cs = counter-screen for TRb-SRC2 inhibitors: fluorescence interference; TRb/SRC2 Texas Red total fluorescence interference; Potency, µM (top dose mostly 106 µM), for inactives: top-dose fluorescence change, negative = quenching; actives 0.29% (n = 280,000); AID 1479; active = well fitted curve in either direction with a large enough effect; inconclusive = small, poorly fitted or top-dose-only effect
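Human TRb ligand-binding domain at 0.6 uM with 20 nM Texas Red SRC2 peptide in Tris buffer containing 1 uM T3 and 5% DMSO, incubated with compound 5 h at ambient temperature. Total fluorescence (555/632 nm) calculated as parallel + 2 × perpendicular.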
Tau fibril FP = blocks human tau fibril formation measured by polarization. P10636. K18 P301L tau heparin fibrillization, Alexa594 FP, 6 h. Potency, µM (titrated, usually from 57.7 µM), for inactives: at the highest dose activity, negative = inhibition, most hits filed as inhibitors. actives 0.39% (n = 280,000). AID 1468; note: nearly all actives have a fitted effect of over 55% in size
Target sequence (P10636 561-689 P618L limits assumed): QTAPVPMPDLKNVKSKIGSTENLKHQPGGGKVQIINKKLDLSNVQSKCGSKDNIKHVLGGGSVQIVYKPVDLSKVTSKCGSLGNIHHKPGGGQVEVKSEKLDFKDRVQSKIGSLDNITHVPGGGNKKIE
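Read-out: fluorescence polarization of Alexa 594-labeled tau (0.24 uM), 555 nm excitation, 632 nm emission. Mixtures held 15 uM unlabeled K18 P301L, compound and 20 uM heparin, pH 7 acetate buffer, incubated 6 hr at 37 C.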
Tau fluor counter = counter-screen for tau fibril formation inhibitors; Potency, µM (doses to about 57.7 µM), inactives show top-dose activity change, negative = decrease; tau K18 P301L Alexa594 fluorescence, heparin fibrillization; actives 0.93% (n = 280,000); AID 1463; note: nearly all actives have a fitted effect of over 55% in size
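Human K18 P301L tau (15 uM unlabeled plus 0.24 uM Alexa 594-labeled, final) in 100 mM sodium acetate pH 7 was mixed with compound and 20 uM heparin and incubated 6 hr at 37 C.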
JMJD2E inh = blocks human JMJD2E demethylase activity; Potency, µM (top dose mostly 57.1 µM), without a hit: at the highest dose activity change, negative = inhibition, hits mostly inhibitors; AID 2147; actives 1.6% (n = 230,000); JMJD2E catalytic domain, FDH-coupled NADH fluorescence (FDH is formaldehyde dehydrogenase);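 note: 0% = wells with enzyme and -100% = buffer wells without enzyme; nearly all actives have a fitted effect of over 50% in size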
TRb-SRC2 inh = disrupts binding of human TR beta to SRC2; Potency, µM (top dose mostly 106 µM), for inactives: at the highest dose activity change, negative = inhibition, usual class: inhibitors; P10828; actives 0.065% (n = 280,000); TRbeta-SRC2 peptide binding, fluorescence polarization; receptor liganded with 1 µM T3;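 note: plate controls were bound peptide for no effect and peptide without receptor for full effect; nearly all actives have a fitted effect of over 50% in size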
Target sequence (P10828 whole entry, looked up): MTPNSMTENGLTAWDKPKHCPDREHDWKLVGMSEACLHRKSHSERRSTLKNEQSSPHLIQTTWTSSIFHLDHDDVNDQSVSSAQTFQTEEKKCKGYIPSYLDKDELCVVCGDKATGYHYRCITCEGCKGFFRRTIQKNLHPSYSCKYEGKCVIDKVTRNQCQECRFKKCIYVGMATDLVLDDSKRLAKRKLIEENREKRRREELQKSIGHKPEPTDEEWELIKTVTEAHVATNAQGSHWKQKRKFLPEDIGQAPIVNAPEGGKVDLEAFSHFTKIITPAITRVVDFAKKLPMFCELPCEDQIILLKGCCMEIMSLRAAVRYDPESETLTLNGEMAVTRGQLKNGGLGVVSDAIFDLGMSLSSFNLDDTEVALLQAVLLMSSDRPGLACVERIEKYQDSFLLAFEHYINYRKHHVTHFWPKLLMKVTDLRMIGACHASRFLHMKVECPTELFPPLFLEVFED
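Each compound concentration gave % activity, normalized to unbound and bound Texas Red SRC2 controls, from polarization read after 5 hr ambient incubation with T3-loaded human TRb LBD.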
Tau fibril ThT = tau fibrillization inhibition (ThT binding); recombinant tau K18 P301L (four-repeat tau fragment), heparin-induced fibrillization, ThT fluorescence; actives 2.1% (n = 270,000); Potency, µM (series often up to 57.4 µM), for the others: at the top dose activity, negative = inhibition, most hits filed as inhibitors; note: nearly all actives have a fitted effect of over 55% in size
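K18 P301L tau (15 uM + 0.24 uM Alexa 594-tagged), heparin 20 uM, NaOAc pH 7, 6 h 37 C; ThT 30 uM, 1 h RT, ex 450/em 510 nm.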
* hit, by the source's call; ? = inconclusive; nt = no result shown; [ ] = another dose, or the depositor's remark. Unless noted, calls come from the whole dose curve; as a rule, active = well fitted curve in the direction sought with a large enough effect; inconclusive = small, poorly fitted or top-dose-only effect, or another doubt; inactive = no such curve, though single readings can be large; an effect the other way counts as inactive or inconclusive. Unless noted, % is set by controls: 0 for no effect and ±100 for the full control effect; potency is the fitted concentration of half-maximal effect.

SMILES | TR SRC2 fluor cs | Tau fibril FP | Tau fluor counter | JMJD2E inh | TRb-SRC2 inh | Tau fibril ThT
COc1ccccc1N1C(=O)CC(N(O)c2ccccc2)C1=O (stereo unspecified) | 1% | 6% | -11% | 6% | 2% | ?
CNC1CCc2cc(OC)c(OC)c(OC)c2-c2ccc(OC)c(=O)cc21 (stereo unspecified) | 2% | nt | nt | nt | -5% | nt
COc1ccc(CCn2c(O)cc3nn(-c4nc5ccccc5s4)c(=O)c-3c2C)cc1 | 22µM*[quencher] | -6% | ? | 28µM* | ? | 18µM*
CC1CCN(S(=O)(=O)c2ccc3nc(NCc4ccc(F)cc4)ccc3c2)CC1 | 0% | ? | ? | nt | -1% | 0%
Cc1occc(=O)c1O | -2% | -15% | -10% | 16µM* | -5% | -8%
CC(C)Cc1nc2ccc(N)cc2[nH]1 | -4% | 2% | -7% | 35µM* | -6% | ?
COc1cc(NC(=O)N2CCC3(CC2)Nc2cc(F)ccc2-n2cccc23)cc(OC)c1OC | -2% | ? | 13µM*[quencher] | nt | 4% | -11%
Cc1nc2ccccc2n1CCc1nc2c3ccccc3nc(SCC(=O)Nc3cccc(C(F)(F)F)c3)n2n1 | -2% | -5% | -18% | nt | -2% | ?
O=C(CNC(=O)c1cccs1)N/N=C/c1ccc(O)cc1O | -1% | -5% | -2% | 3.2µM* | 6% | 1%
S=C(Nc1ccccn1)c1ccccn1 | 0% | -17% | -19% | 13µM* | 8% | ?
Cc1cc(C)n(-c2nc3ccccc3nc2Nc2ccc3c(c2)OCO3)n1 | -3% | ? | ? | -7% | -1% | -8%
CCC1(CC)NC(=O)N(CC(=O)NCc2ccc3c(c2)OCO3)C1=O | -1% | 4% | -7% | -3% | -10% | -8%
N#CC1=C(N)Oc2ccccc2C12C(=O)Nc1n[nH]c(-c3ccccc3)c12 (stereo unspecified) | 1% | 2% | -3% | -2% | -13% | -4%
Nc1cc(N)c(OCC(F)(F)F)cc1OCC(F)(F)F | 14% | 13µM* | ? | ? | ? | 3.2µM*
COc1cc([N+](=O)[O-])ccc1-c1ccc(C(=O)Nc2ccc(NC(C)=O)cc2)o1 | 0% | -6% | ? | 2% | 2% | 5µM*
CCCSc1cc(NCCOC(C)=O)c([N+](=O)[O-])c2nonc12 | -1% | -6% | ? | 0% | 0% | ?
CCOC(=O)C1=C(C)Nc2ncnn2C1c1ccc(N(C)C)cc1 (stereo unspecified) | -1% | -2% | -1% | -1% | -8% | -11%
CC(=O)Nc1nn(C)c2nc(C)cc(C)c12 | -2% | 4% | 2% | 1% | -5% | 3%
CC1=CC2(O)OCCN(CCO)C2=CC1=O (stereo unspecified) | -25% | ? | ? | 25µM* | -16% | 28µM*
C=CCN1C(=O)S/C(=C\c2ccc(N3CCOCC3)cc2C)C1=O | 13% | 5% | ? | -2% | -21% | ?
Cc1ccc(S(=O)(=O)N2CCC(C(=O)O)CC2)cc1C(=O)O | -5% | 3% | 4% | ? | -2% | 6%
CCc1ccc(/C=C/C(=O)c2cc(Br)ccc(=O)c2O)cc1 | -8% | ? | ? | ? | -20% | 16µM*
Cc1ccc(C(=O)c2coc3c2C(=O)C(=O)c2ccccc2-3)cc1 | 2% | ? | ? | ? | 2% | 2.2µM*
COc1ccc(C(=O)Nc2ccc(N3CCOCC3)cc2)cc1OC | 0% | 8% | -12% | 2% | -4% | ?
O=S(=O)(Nc1ccc(-c2ccc(N3CCCCCC3)nn2)cc1)c1cccc(C(F)(F)F)c1 | 3162µM*[quencher] | 2% | ? | nt | -10% | -10%
SMILES | TR SRC2 fluor cs | Tau fibril FP | Tau fluor counter | JMJD2E inh | TRb-SRC2 inh | Tau fibril ThT
CCCC(=O)Nc1nc(C)c(-c2csc(Nc3ccccc3OC)n2)s1 | 2% | 20% | 16µM*[quencher] | 4% | -2% | 13µM*
Clc1ccc(-c2ccc(/C=N/Nc3nncc(-c4ccccc4)n3)o2)cc1 | 0% | -3% | -27% | 3% | -8% | 2.2µM*
O=C1/C(=C/Nc2ccc3c(c2)OCO3)CCc2ccccc21 | -2% | ? | 7.9µM*[quencher] | 14µM* | -6% | 1.6µM*
Cn1cccc1-c1nc2ccc(NC(=O)c3ccc([N+](=O)[O-])cc3)cc2[nH]1 | -2% | 0% | ? | -1% | -5% | 1.3µM*
COc1ccc(Cl)cc1NC(=O)c1c(NCc2ccc(C)o2)sc2c1CCCC2 | -24% | ? | ? | nt | 4% | ?
NC(=O)COC(=O)/C=C/c1cccc(Br)c1 | -3% | 8% | 1% | 15% | -7% | -1%
Cc1cc2cc(C(c3nnnn3Cc3ccccc3)N3CCc4ccccc43)c(=O)[nH]c2cc1C (stereo unspecified) | 0% | ? | -30% | ? | -22% | 16µM*
CC(C)(C)c1ccc(C2Sc3ccccc3NC3=C2C(=O)c2ccccc23)cc1 (stereo unspecified) | 0% | ? | 5.6µM*[quencher] | nt | -5% | -11%
COc1ccc(N2C(S)=C(C#N)C(=O)NC2c2ccc(OC)c(OC)c2)cc1 (stereo unspecified) | 1% | ? | -25% | -11% | 0% | 28µM*
CC(=O)N1CCN(c2ccc(C(N)=O)cc2[N+](=O)[O-])CC1 | 1% | -7% | -8% | 5% | 3% | -17%
COc1ccc(NC(=O)Cc2cccc(F)c2)cc1S(=O)(=O)Nc1ccccc1Cl | -3% | ? | 14µM*[quencher] | -10% | 3% | nt
O=C(CNCc1ccco1)Nc1cccc(S(=O)(=O)N2CCCCC2)c1 | -3% | 3% | -10% | ? | 0% | -8%
Cc1c(O)ccoc1=O | -3% | -3% | 7% | ? | -9% | 0%
CCOC(=O)CSC1=Nc2ccccc2C2=NC(CC(=O)NCc3ccc(OC)cc3)C(=O)N12 (stereo unspecified) | -4% | 2% | 1% | 2% | -6% | -10%
Cc1ccc(NC(=O)Cn2c(=O)n(Cc3nc(-c4ccccc4)no3)c(=O)c3cc4c(cc32)OCO4)cc1F | 0% | ? | -17% | nt | 0% | 19%
CN1CCc2cc3c(c4c2[C@H]1[C@H](O)c1ccccc1-4)OCO3 | 2% | -2% | -17% | 18µM* | -6% | ?
